Read-out in test [1]: Transforming growth factor beta 1 (TGFb1), TGFB1 (gene 7040)
Kind of test: BSK_KF3CT_TGFb1: BioMAP Diversity Plus: KF3CT Assay for Transforming growth factor beta 1 (TGFb1) Biomarker Activity (AID 2283072). As to conditions: primary human keratinocytes with fibroblasts; actives raise or lower the signal. In outline:
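Primary human skin cells (keratinocytes, foreskin fibroblasts) were co-cultured, exposed to test chemical and sampled at 24 h. TGF-b1 levels were measured by ELISA and fitted bidirectionally relative to DMSO.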

Read-out in test [2]: C-C motif chemokine 2 (Homo sapiens) (UniProt P13500)
Put plainly: BSK_KF3CT_MCP1: BioMAP Diversity Plus: KF3CT Assay for Monocyte Chemoattractant Protein 1 (MCP1/CCL2) Biomarker Activity (AID 2283073). As to conditions: primary human keratinocytes with fibroblasts; actives raise or lower the signal. In a few lines:
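Human keratinocyte plus foreskin fibroblast primary co-culture exposed to chemical for 24 h. MCP-1 levels measured by ELISA. Bidirectional curve fitting relative to DMSO negative control as baseline.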

Read-out in test [3]: Matrix Metallopeptidase 9 (MMP9), MMP9 (gene 4318)
Put plainly: BSK_KF3CT_MMP9: BioMAP Diversity Plus: KF3CT Assay for Matrix Metallopeptidase 9 (MMP9) Biomarker Activity (AID 2283074).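 For AC50: MMP9 protein level quantified by ELISA in the co-culture.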 The note with it: primary human keratinocytes with fibroblasts; actives raise or lower the signal. In outline:
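Keratinocyte plus foreskin fibroblast human primary skin co-culture was dosed with chemical and MMP-9 was quantified by ELISA 24 h later. Bidirectional curve fitting used DMSO as negative control and activity baseline.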

Read-out in test [4]: urokinase plasminogen activator (uPA), PLAU (gene 5328)
Kind of test: BSK_KF3CT_uPA: BioMAP Diversity Plus: KF3CT Assay for urokinase plasminogen activator (uPA) Biomarker Activity (AID 2283075). The note with it: primary human keratinocytes with fibroblasts; actives raise or lower the signal. In outline:
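Human keratinocyte plus foreskin fibroblast primary co-culture exposed to chemical for 24 h. uPA levels were quantified by ELISA, and activity was fitted bidirectionally against a DMSO negative-control baseline.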

Read-out in test [5]: CD40, CD40 (gene 958)
Put plainly: BSK_LPS_CD40: BioMAP Diversity Plus: LPS Assay for CD40 Biomarker Activity (AID 2283076). The note with it: primary human HUVEC with PBMC; actives raise or lower the signal. In a few lines: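 Primary human umbilical vein endothelial cells co-cultured with peripheral blood mononuclear cells, LPS-stimulated, were dosed with chemical and read 24 h later. CD40 levels were measured by ELISA and fitted bidirectionally against DMSO as negative control and baseline.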

Read-out in test [6]: E-selectin (Homo sapiens) (UniProt P16581)
Kind of test: BSK_LPS_Eselectin: BioMAP Diversity Plus: LPS Assay for Eselectin Biomarker Activity (AID 2283077). The note with it: primary human HUVEC with PBMC; actives raise or lower the signal. In a few lines:
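Human umbilical vein endothelial cells co-cultured with peripheral blood mononuclear cells under LPS stimulation; E-selectin measured by ELISA 24 h after chemical dosing. Activity fitted bidirectionally against DMSO as negative control and baseline.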

Read-out in test [7]: Interleukin-8 (IL8), CXCL8 (gene 3576)
Kind of test: BSK_LPS_IL8: BioMAP Diversity Plus: LPS Assay for Interleukin-8 (IL8) Biomarker Activity (AID 2283078). As to conditions: primary human HUVEC with PBMC; actives raise or lower the signal. In a few lines:
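Human umbilical vein endothelial cells co-cultured with PBMC were stimulated with LPS; IL-8 levels were measured by ELISA 24 h after chemical dosing. Activity was fitted bidirectionally against DMSO as negative control and baseline.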

Test [8] can be described thus: BSK_LPS_SRB: Viability Assessment in the BioMAP Diversity Plus: LPS Assay (AID 2283079).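 Note: total protein by sulforhodamine B absorbance as a cytotoxicity measure; measured one day after compound addition; fitted in both directions against DMSO so loss or gain of signal counts.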 As to conditions: primary human HUVEC with PBMC. In outline: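 Human umbilical vein endothelial cells co-cultured with PBMC (LPS system) were dosed for 24 h. Total protein was stained with 0.1% sulforhodamine B after 10% TCA fixation, read at 560 nm, and fitted bidirectionally against DMSO baseline.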

Read-out in test [9]: Interleukin-1 alpha (IL1a), IL1A (gene 3552)
Kind of test: BSK_LPS_IL1a: BioMAP Diversity Plus: LPS Assay for Interleukin-1 alpha (IL1a) Biomarker Activity (AID 2283080). As to conditions: primary human HUVEC with PBMC; actives raise or lower the signal. In a few lines: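 Human umbilical vein endothelial cells co-cultured with peripheral blood mononuclear cells were LPS-stimulated and exposed to test chemicals for 24 h. IL-1 alpha was quantified by ELISA, with bidirectional curve fitting against DMSO as the negative control and baseline.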

Read-out in test [10]: Monocyte Chemoattractant Protein-1 (MCP1), CCL2 (gene 6347)
Kind of test: BSK_LPS_MCP1: BioMAP Diversity Plus: LPS Assay for Monocyte Chemoattractant Protein-1 (MCP1) Biomarker Activity (AID 2283081).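 For AC50: co-culture stimulated with LPS; secreted MCP-1 protein quantified by ELISA in culture supernatant.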 As to conditions: primary human HUVEC with PBMC; actives raise or lower the signal. In outline: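 HUVEC plus PBMC co-culture (human primary cells, LPS system) exposed to test chemical for 24 h; MCP-1 measured by ELISA. Bidirectional curve fitting against DMSO baseline; parallel SRB total-protein staining flags overt cytotoxicity.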

Test [11] is described as follows: BSK_LPS_PGE2: BioMAP Diversity Plus: LPS Assay for Prostaglandin E2 (PGE2) Biomarker Activity (AID 2283082).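 For AC50: secreted prostaglandin E2 measured by ELISA in LPS-stimulated co-culture.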 As to conditions: primary human HUVEC with PBMC; actives raise or lower the signal. In outline: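 LPS-activated HUVEC/PBMC co-culture; cmpd dosed, 24 h; PGE2 by ELISA; bidirectional fit vs DMSO; SRB (0.1%, TCA-fixed, 560 nm) in parallel plates for overt cytotox.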

Read-out in test [12]: Macrophage colony-stimulating factor (MCSF), CSF1 (gene 1435)
Kind of test: BSK_LPS_MCSF: BioMAP Diversity Plus: LPS Assay for Macrophage colony-stimulating factor (MCSF) Biomarker Activity (AID 2283083). As to conditions: primary human HUVEC with PBMC; actives raise or lower the signal. In outline:
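Human umbilical vein endothelial cells co-cultured with peripheral blood mononuclear cells were exposed to compound for 24 h. M-CSF levels were measured by ELISA, and bidirectional curve fitting used DMSO as the negative control and baseline.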

Read-out in test [13]: Tissue Factor, F3 (gene 2152)
Put plainly: BSK_LPS_TissueFactor: BioMAP Diversity Plus: LPS Assay for Tissue Factor Biomarker Activity (AID 2283084). The note with it: primary human HUVEC with PBMC; actives raise or lower the signal. In outline: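 Human umbilical vein endothelial cells co-cultured with peripheral blood mononuclear cells were dosed and stimulated with LPS. Cell-surface CD142 was quantified by ELISA at 24 h. Activity was fitted bidirectionally against DMSO baseline.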

Read-out in test [14]: Tumor necrosis factor (Homo sapiens) (UniProt P01375)
Put plainly: BSK_LPS_TNFa: BioMAP Diversity Plus: LPS Assay for Tumour Necrosis Factor alpha (TNFa) Biomarker Activity (AID 2283085). As to conditions: primary human HUVEC with PBMC; actives raise or lower the signal. In outline:
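Read-out is ELISA of TNFa in primary human endothelial cell–PBMC co-cultures at 24 h after compound. Activity in either direction was fitted against DMSO.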

Read-out in test [15]: Vascular cell adhesion molecule 1 (VCAM1), VCAM1 (gene 7412)
Kind of test: BSK_LPS_VCAM1: BioMAP Diversity Plus: LPS Assay for Vascular cell adhesion molecule 1 (VCAM1) Biomarker Activity (AID 2283086). The note with it: primary human HUVEC with PBMC; actives raise or lower the signal. In a few lines:
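HUVEC + PBMC co-culture, LPS system; compound 24 h; VCAM-1 by ELISA; bidirectional fit vs DMSO control; parallel SRB (0.1%, TCA-fixed, 560 nm) for cytotoxicity.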

Read-out in test [16]: CD38, CD38 (gene 952)
Kind of test: BSK_SAg_CD38: BioMAP Diversity Plus: SAg Assay for CD38 Biomarker Activity (AID 2283087). The note with it: primary human HUVEC with PBMC; actives raise or lower the signal. In outline:
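Human HUVEC plus PBMC co-culture stimulated with superantigen; CD38 measured by ELISA 24 h after chemical dosing. Fluorescence read-out, bidirectional fit against DMSO; cytotoxicity tracked in parallel by SRB and Alamar Blue.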

Read-out in test [17]: CD40, CD40 (gene 958)
Kind of test: BSK_SAg_CD40: BioMAP Diversity Plus: SAg Assay for CD40 Biomarker Activity (AID 2283088). The note with it: primary human HUVEC with PBMC; actives raise or lower the signal. In outline: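 Human umbilical vein endothelial cells co-cultured with PBMC; CD40 levels measured by ELISA with fluorescence read-out 24 h after chemical dosing. Gain or loss of signal fitted bidirectionally against DMSO baseline.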

Read-out in test [18]: CD69, CD69 (gene 969)
Kind of test: BSK_SAg_CD69: BioMAP Diversity Plus: SAg Assay for CD69 Biomarker Activity (AID 2283089).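 For AC50: cell surface CD69 protein quantified by ELISA with fluorescence detection.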 As to conditions: primary human HUVEC with PBMC; actives raise or lower the signal. In a few lines:
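Endothelial/PBMC co-culture; chemical added; 24 h incubation; CD69 ELISA with fluorescence detection; bidirectional fit vs DMSO.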

Read-out in test [19]: Monocyte Chemoattractant Protein-1 (MCP1), CCL2 (gene 6347)
Kind of test: BSK_SAg_MCP1: BioMAP Diversity Plus: SAg Assay for Monocyte Chemoattractant Protein-1 (MCP1) Biomarker Activity (AID 2283090). As to conditions: primary human HUVEC with PBMC; actives raise or lower the signal. In a few lines: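 MCP-1 levels in the endothelial–PBMC SAg co-culture were quantified by ELISA at 24 h post-dosing; both increases and decreases versus DMSO scored. Cytotoxicity monitored by SRB total protein in parallel cultures.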

Read-out in test [20]: E-selectin (Homo sapiens) (UniProt P16581)
Kind of test: BSK_SAg_Eselectin: BioMAP Diversity Plus: SAg Assay for Eselectin Biomarker Activity (AID 2283091). As to conditions: primary human HUVEC with PBMC; actives raise or lower the signal. In outline:
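HUVEC co-cultured with PBMC, compound dosed then read at 24 h; E-selectin measured by ELISA. Activity fitted bidirectionally against DMSO as negative control and baseline.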

Activity calls are given as the source filed them. Rule for the calls: active = hit-call score of the fitted dose curve at least 0.9, where 1 is the maximum; inactive = score below 0.9.

Chain of E-selectin (Homo sapiens) (P16581 whole entry, looked up): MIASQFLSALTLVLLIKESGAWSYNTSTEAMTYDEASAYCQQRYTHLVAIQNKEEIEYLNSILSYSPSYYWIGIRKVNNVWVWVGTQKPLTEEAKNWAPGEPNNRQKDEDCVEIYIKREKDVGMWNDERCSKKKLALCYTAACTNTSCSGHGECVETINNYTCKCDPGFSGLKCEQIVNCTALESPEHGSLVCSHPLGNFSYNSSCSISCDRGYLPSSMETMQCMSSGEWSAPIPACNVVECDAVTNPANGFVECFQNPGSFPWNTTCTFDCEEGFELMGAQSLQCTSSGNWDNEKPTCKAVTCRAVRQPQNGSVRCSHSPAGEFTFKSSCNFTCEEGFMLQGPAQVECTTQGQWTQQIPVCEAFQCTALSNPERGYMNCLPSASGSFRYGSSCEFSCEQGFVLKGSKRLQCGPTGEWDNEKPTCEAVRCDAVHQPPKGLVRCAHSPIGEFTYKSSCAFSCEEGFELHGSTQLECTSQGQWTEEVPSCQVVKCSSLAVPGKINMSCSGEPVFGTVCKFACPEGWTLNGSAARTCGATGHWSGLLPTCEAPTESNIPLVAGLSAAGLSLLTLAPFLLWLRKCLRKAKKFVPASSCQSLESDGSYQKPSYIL
Chain of Tumor necrosis factor (Homo sapiens) (P01375 whole entry, looked up): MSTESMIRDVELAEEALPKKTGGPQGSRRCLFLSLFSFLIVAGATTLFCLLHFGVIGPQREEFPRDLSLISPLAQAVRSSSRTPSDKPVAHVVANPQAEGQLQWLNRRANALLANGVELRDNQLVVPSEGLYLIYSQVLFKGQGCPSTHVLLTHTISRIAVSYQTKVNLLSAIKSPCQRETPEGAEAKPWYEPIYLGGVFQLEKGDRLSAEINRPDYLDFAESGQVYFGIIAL

Usually AC50 stands for the concentration at which the activity in the assay is half-maximal. Turning to `CC/C(=C(/CC)c1ccc(O)cc1)c1ccc(O)cc1`, the AC50 in test [1] was 5.87 µM (active); in test [2], 11.2 µM (active); in test [3], 12.3 µM (active); in test [4], 29.3 µM (active); in test [5] it was 20 µM (active); in [6], 30.3 µM (active). Also, the AC50 is 37 µM (active) in test [7]; 25.4 µM (active) in [8]; 29.7 µM (active) in test [9]; 33.9 µM (active) in test [10]; 20 µM (active) in test [11]; 15.2 µM (active) in test [12]. Besides, the half-maximal activity concentration (AC50) in [13] was 29.9 µM (active); in test [14], 32.3 µM (active); in test [15], 26.8 µM (active); in test [16], 19 µM (active); in [17], 17.8 µM (active); in test [18], 25.1 µM (active). The AC50 in test [19] is 21.6 µM (active); in [20] it was 8.84 µM (active).
Regarding `O=CCCCC=O`, the half-maximal activity concentration (AC50) in test [1] was 29.6 µM (active); in test [2], 32 µM (active); in test [3], 24.9 µM (active); in [4], 32 µM (active); in test [9], 32.9 µM (active); in test [12] it was 37.3 µM (active). For the same compound, the AC50 in [14] is 32.7 µM (active); in test [15] it was 33 µM (active); in [17], 29.8 µM (active); in test [20], 30.3 µM (active). Moreover, the result in [6], in test [7], in test [8], in [10], in [11] and in [13] was inactive. Also, the outcome in test [18] and in test [19] was inactive.
Turning to `O=C(OCCCCCCOC(=O)c1ccccc1)c1ccccc1`, the result in [2], in test [3], in [4], in test [5], in [6] and in [7] was inactive. For the same compound, the result in test [8], in test [9], in test [10], in [12], in test [13] and in test [15] was inactive. In addition, the outcome in test [16], in test [17], in [18], in [19] and in test [20] was inactive. In addition, the AC50 is 32.4 µM (active) in [11] and 4.86 µM (active) in [14].
Consider `c1ccc2n[nH]nc2c1`, for which the outcome in [1], in test [2], in [3], in [4], in test [6] and in [7] was inactive. In addition, the result in [8], in test [9], in test [10], in [11], in test [12] and in test [13] was inactive. For the same compound, the result in test [14], in [15], in test [16], in test [17], in test [18] and in test [19] was inactive. Besides, the result in test [20] was inactive.
Take `O=C=NCCCCCCN=C=O`: the result in test [1], in test [2], in [3], in test [4], in [5] and in test [6] was inactive. In addition, the result in test [7], in test [8], in test [9], in test [10], in test [11] and in test [12] was inactive. Also, the outcome in test [13], in test [14], in test [15], in [16], in [17] and in test [18] was inactive. The result in [19] and in test [20] was inactive.

These data come from PubChem BioAssay (EPA / NIEHS).
